PRMT1 FP inh: blocks human protein arginine methyltransferase 1; inhibition, % at 2.79 µM; AID 652257; 1.3% of 370,000 active; recombinant PRMT1, activity-based probe fluorescence polarization; Q99873;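 active = inhibition above about 21% made by adding two undisclosed values, limit read from the data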
rCAG RNA binder: molecules binding r(CAG) RNA repeats. 1.3% of 370,000 active. inhibition, % at 3 µM. r(CAG) RNA repeat, TO-PRO-1 dye displacement fluorescence;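 active = inhibition above the plate cutoff, the mean of all test compounds on that plate plus 3 SD, cut at about 35% in these data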;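 note: 0% = DMSO alone and 100% = 100 µM mitoxantrone as full dye displacement; higher means more dye released from RNA so lower well fluorescence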
UHRF1 binding: blocks human UHRF1 binding to methylated DNA; Q96T88; UHRF1 binding to methylated oligo, TR-FRET; inhibition, % at 4.4 µM; 0.75% of 370,000 active; AID 687016; in the data active = inhibition above about 21%;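 note: UHRF1 SRA domain binding a hemimethylated CpG hairpin DNA probe; 0% = median of test compound wells and 100% = reference inhibitor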
MBD2 DNA inh: MBD2-methylated oligo binding inhibition; TR-FRET, MBD2 binding to methylated oligonucleotide; inhibition, % at 4.4 µM; 0.31% of 370,000 active; in the data active = inhibition above about 13%
LEDGF integ inh: blocks HIV-1 LEDGF/p75-dependent DNA integration; TR-FRET IN-LEDGF/p75 DNA integration, Eu/Cy5; inhibition, % at 3.7 µM; 0.64% of 370,000 active; AID 743269;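 active = inhibition above the screen-wide mean plus 3 SD, cut at about 13% in these data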;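 note: signal is the Cy5 over europium emission ratio at 671 and 618 nm; 0% = plate median of compound wells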
ABHD5 PLIN5 PPI: ABHD5-PLIN5 protein interaction inhibition; inhibition, % at 4 µM; Q00G26+Q8WTS1; 0.78% of 360,000 active; Split G. princeps luciferase complementation, luminescence, 4 h;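 active = inhibition above the mean inhibition across every tested compound plus 3 SD, cut at about 22% in these data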;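 note: 0% = DMSO only wells and the 100% control is not disclosed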
Target sequence (Q00G26 whole entry, looked up): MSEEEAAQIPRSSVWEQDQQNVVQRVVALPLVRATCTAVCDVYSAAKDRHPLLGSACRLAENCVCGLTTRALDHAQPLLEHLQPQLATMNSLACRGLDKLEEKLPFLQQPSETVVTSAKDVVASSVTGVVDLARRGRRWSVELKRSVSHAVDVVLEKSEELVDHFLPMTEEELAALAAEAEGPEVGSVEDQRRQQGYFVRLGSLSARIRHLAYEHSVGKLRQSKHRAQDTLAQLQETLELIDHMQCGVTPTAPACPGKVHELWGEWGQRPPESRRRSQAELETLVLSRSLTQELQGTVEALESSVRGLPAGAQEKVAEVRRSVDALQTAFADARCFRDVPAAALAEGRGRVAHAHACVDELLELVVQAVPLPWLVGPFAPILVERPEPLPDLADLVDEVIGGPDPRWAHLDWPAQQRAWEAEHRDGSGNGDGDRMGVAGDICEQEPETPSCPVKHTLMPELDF
Target sequence (Q8WTS1 whole entry, looked up): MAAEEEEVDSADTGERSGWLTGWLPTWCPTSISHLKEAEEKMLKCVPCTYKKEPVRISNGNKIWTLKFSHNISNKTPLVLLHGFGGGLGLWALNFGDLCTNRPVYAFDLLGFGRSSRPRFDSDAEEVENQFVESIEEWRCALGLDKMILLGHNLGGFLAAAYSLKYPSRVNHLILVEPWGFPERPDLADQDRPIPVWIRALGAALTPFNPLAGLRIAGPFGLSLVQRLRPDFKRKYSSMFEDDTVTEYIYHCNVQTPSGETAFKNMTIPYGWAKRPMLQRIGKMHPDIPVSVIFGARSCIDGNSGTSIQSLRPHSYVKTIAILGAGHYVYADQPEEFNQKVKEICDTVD
An asterisk follows results filed as active; nt = not tested or not shown. Shown are actives, neighbours in structure and some others; about 4.1% of the full set was active somewhere.

SMILES	PRMT1 FP inh	rCAG RNA binder	UHRF1 binding	MBD2 DNA inh	LEDGF integ inh	ABHD5 PLIN5 PPI
O=C(c1ccc(C(F)(F)F)cc1)N1CCC(=O)N(C(COCc2ccccc2)Cc2ccccc2)CC1 (configuration not stated)	-1	-7	40*	-4	-2	4
Cc1cc(N2CCC(C)CC2)nc2ccccc12	5	nt	2	-5	2	nt
C/C(=N/NC(=O)c1sc(NS(=O)(=O)c2ccc(C)cc2)nc1C)c1sc(N)nc1C	0	48*	-3	-7	-3	1
NC(=O)CSc1nnc(-c2cccs2)n1Cc1ccco1	2	-6	0	6	0	1
NS(=O)(=O)c1ccc(N=Nc2c[nH]c(=O)c(O)c2)cc1	27*	-34	-10	-20	9	-14
COc1ccccc1Nc1cc(C(=O)NC2CCCC2)c2ccccc2n1	4	3	1	-2	-3	-1
O=C(O)c1cc2c(ccc3ccccc32)oc1=O	-2	1	-8	-12	0	2
CCc1cc2c(nc1CC)CCCN2S(=O)(=O)c1ccc(C)cc1	-4	-1	0	-4	-2	nt
COc1cc(CNC2CCCC2)c(Br)cc1OC1CCCC1	1	0	30*	0	-4	8
CC(C)(C)Cc1c(-c2ccc(Cl)cc2)nc2ccc(Cl)cn12	-2	2	15	5	2	-10
COc1ccc(OC)c(NC(=O)COC(=O)/C=C/c2ccccc2Cl)c1	2	-3	-1	-1	-3	0
COc1ccc(N)cc1-n1c(C)ccc1C	27*	7	-7	-12	5	4
COCCn1c(C)cc(C(=O)COc2cccnc2[N+](=O)[O-])c1C	2	0	-4	-4	-1	-1
Cc1ccc(Cn2cc(COC(=O)Nc3ccc(F)cc3)nn2)cc1	-2	-1	3	-1	3	nt
Cc1c[nH]c2cccc(-c3ccc4c(c3)OCO4)c12	-1	3	-2	-5	0	nt
C#CCN1CC(COc2ccccc2)OCCS1(=O)=O (configuration not stated)	-4	3	-1	3	2	nt
COc1ccc(CCC[C@H](CCC(=O)N(c2ccccc2)c2ccccc2)CCc2ccccc2)cc1	-2	3	1	-3	-3	nt
Cc1c(Cl)ccc2c(C(=O)NCCN3CCCCC3)cc(-c3ccccn3)nc12	0	2	-18	1	4	22
CCCN(C)C[C@H]1OCc2cnnn2CCCC(=O)N([C@H](C)CO)C[C@@H]1C	2	-1	23*	13	3	9
O=C1CCCc2oc3c(cc(NS(=O)(=O)c4ccc5c6c(cccc46)C(=O)N5)c4ccccc43)c21	-3	46*	-1	-5	3	16
COc1cccc2cc(C(=O)CS(=O)(=O)c3ccc(C(C)(C)C)cc3)c(=O)oc12	4	38*	1	3	-2	8
CCc1c(O)nc(SCC(=O)Nc2ccc(C)cc2)n(C2CCCCC2)c1=O	10	14	0	1	-2	-2
CC(C)(C)c1ccc(-c2cn(C[C@H](Cc3ccccc3)n3c(=O)c4ccccc4n3Cc3ccco3)nn2)cc1	2	12	3	1	-1	nt
O=C(CCNC(=O)c1ccc(Br)cc1)NCCCN1CCOCC1	6	1	23*	6	-2	-2
CC(=O)c1ccc(NC(=O)[C@@]2(CC(=O)O)CC(/C=C/c3ccccc3)=NO2)cc1	-4	14	54*	-2	-2	1
SMILES	PRMT1 FP inh	rCAG RNA binder	UHRF1 binding	MBD2 DNA inh	LEDGF integ inh	ABHD5 PLIN5 PPI
Cc1cc(NS(=O)(=O)c2ccc(NC(=O)CSc3nc4ncc(Br)cc4[nH]3)cc2)nc(C)n1	0	11	39*	3	-6	1
CC(C)(C)c1ccc(-n2nc(C#N)c(Cl)cc2=O)cc1	7	-7	1	3	1	32*
Cc1nc2ccc(NC(=O)c3c(Cl)cccc3Cl)cc2c(=O)[nH]1	0	0	2	1	2	nt
Oc1ccc(C[C@H]2CN([C@@H](Cc3ccccc3)CN3CCCC3CN3C(=S)NC[C@@H]3Cc3ccccc3)C(=S)N2CCc2ccccc2)cc1 (some centres not stated)	-2	11	-1	1	4	2
COc1ccc(Br)c(C=O)c1OS(=O)(=O)c1ccc(C)cc1	1	4	-2	-1	16*	7
COc1ccc(NC(=O)C(c2ccc(C(F)(F)F)cc2)n2c(=O)c(-c3ccco3)nc3ccccc32)cc1 (configuration not stated)	5	17	-2	-1	-4	12
Cc1ccc(C2c3c(n[nH]c3C)C(=O)N2Cc2ccccc2)cc1 (configuration not stated)	-1	-1	1	5	0	nt
CCOC(=O)CN1C(=O)[C@]2(OCCC=C[C@H]2C)c2ccccc21	1	0	-1	4	1	nt
COc1cc(NC(=O)CSc2nnnn2Cc2ccc3c(c2)OCO3)cc(OC)c1	0	-2	24*	13	4	1
Clc1cccc(Cc2c(C3CCCCC3)nc3c4ccccc4ccn23)c1	-4	2	24*	3	6	-3
COC(=O)[C@@]1(Cc2ccccc2)[C@@H]2C(=CC(=O)[C@H]2CC(=O)C(=O)N(C)C)CN1C(=O)c1ccccc1	nt	nt	nt	nt	nt	31*
Cc1ccc(C(C)(C)C)cc1S(=O)(=O)Nc1nc2ccccc2nc1Cl	4	63*	1	-1	7	3
Cc1ccc(Cl)cc1N1CCN(C(=O)CCS(=O)(=O)c2ccc3c(c2)NC(=O)CO3)CC1	0	0	23*	-1	2	-1
CC(=O)N1CCN(c2ccc(NCc3ccccc3)cc2)CC1	7	2	-1	-5	12	0
COc1ccc(C(=O)OCC(=O)c2ccc3c(c2)NC(=O)CO3)cc1OC	-3	1	58*	-3	3	2
O=C(N[C@H](C(=O)N1CCC[C@H]1C(=O)NCc1ccccc1)c1ccccc1)C1CCCC1	0	0	-1	-7	6	nt
c1ccc2c(C(c3nnnn3-c3ccc4c(c3)OCCO4)N3CCOCC3)ccnc2c1 (configuration not stated)	0	3	22*	6	1	9
COc1ccc(/C=C/C(=O)Nc2ccc(NC(C)=O)cc2)cc1S(=O)(=O)N1CCOCC1	6	5	32*	0	-3	2
O=S(=O)(Nc1nc2ccccc2nc1Cl)c1ccc2ccccc2c1	6	49*	2	1	4	6

Source: PubChem (The Scripps Research Institute Molecular Screening Center)
